Records with an inconclusive call do not appear. Calls of active or inactive are those of the source. Rule for the calls, unless noted: active = hit-call score of the fitted dose curve at least 0.9, where 1 is the maximum; inactive = score below 0.9.

Assay [1] addresses Glucocorticoid receptor (Homo sapiens) (UniProt P04150). Briefly: ATG_GR_TRANS: Attagene TRANS-FACTORIAL HepG2 Assay for human Glucocorticoid Receptor (GR) (AID 2282978; active = hit-call score of the fitted dose curve at least 0.9, where 1 is the maximum;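 note: activators score as hits since higher reporter transcript over DMSO is fitted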). To be noted: HepG2 Attagene TRANS GR reporter, mRNA transcription. In short, it runs like this:
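Fluorescent capillary-electrophoresis quantitation of reporter mRNA is the readout, taken 24 h after dosing human HepG2 cells carrying transiently transfected GAL4-UAS reporter units activated by chimeric NR-GAL4 fusions; activity scored as induction over DMSO.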

Assay [2] deals with Bile acid receptor (Homo sapiens) (UniProt Q96RI1). The experiment in a line: ATG_FXR_TRANS: Attagene TRANS-FACTORIAL HepG2 Assay for Farnesoid X Receptor (FXR) (AID 2282979; active = hit-call score of the fitted dose curve at least 0.9, where 1 is the maximum;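 note: hits raise reporter mRNA above DMSO so AC50 marks FXR activation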). To be noted: HepG2 Attagene TRANS FXR-GAL4 reporter transcription. The essentials:
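Chimeric FXR-GAL4 activity in transiently transfected human HepG2 liver cells is scored as induction of reporter mRNA after 24 h of dosing. Detection uses RT-PCR with fluorescent labelling and capillary electrophoresis, with DMSO serving as baseline.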

Assay [3] can be described thus: ATG_M_06_TRANS: Attagene TRANS-FACTORIAL HepG2 Assay for M06 Transcription Factor (Internal Marker) (AID 2282983; active = hit-call score of the fitted dose curve at least 0.9, where 1 is the maximum). To be noted: HepG2 Attagene TRANS M06 internal marker reporter. In short, it runs like this: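 Measured by capillary electrophoresis of fluorescently labelled RT-PCR products, this endpoint reflects reporter mRNA in HepG2 cells harbouring exogenous NR-GAL4 reporter constructs after 24 h exposure, with DMSO as baseline.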

Assay [4] is described as follows: ATG_M_32_TRANS: Attagene TRANS-FACTORIAL HepG2 Assay for M32 Transcription Factor (Internal Marker) (AID 2282984; active = hit-call score of the fitted dose curve at least 0.9, where 1 is the maximum). To be noted: HepG2 Attagene TRANS M32 internal marker reporter. In short, it runs like this: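 HepG2 cells transiently transfected with multiple GAL4-UAS reporter transcription units, dosed for 24 hours; reporter mRNA quantified by RT-PCR, 6-FAM primer extension, HpaI digestion and capillary electrophoresis. Gain-of-signal fitted versus DMSO baseline; internal background-control marker.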

The target in assay [5] is Transcriptional activator Myb (Homo sapiens) (UniProt P10242). The experiment in a line: ATG_Myb_CIS: Attagene CIS-FACTORIAL HepG2 Assay for human Myeloblastosis (Myb) Proto-Oncogene Transcription Factor (AID 2282986). To be noted: HepG2 Attagene CIS-FACTORIAL Myb reporter transcription; actives raise or lower the signal. The essentials: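 Reporter transcript levels, quantified by fluorescent RT-PCR and capillary electrophoresis, serve as the read-out. Transfected HepG2 cells carrying cis-promoter reporter units are dosed for 24 hours, and curves are fitted bidirectionally against DMSO controls.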
Transcriptional activator Myb (Homo sapiens), sequence (P10242 whole entry, looked up): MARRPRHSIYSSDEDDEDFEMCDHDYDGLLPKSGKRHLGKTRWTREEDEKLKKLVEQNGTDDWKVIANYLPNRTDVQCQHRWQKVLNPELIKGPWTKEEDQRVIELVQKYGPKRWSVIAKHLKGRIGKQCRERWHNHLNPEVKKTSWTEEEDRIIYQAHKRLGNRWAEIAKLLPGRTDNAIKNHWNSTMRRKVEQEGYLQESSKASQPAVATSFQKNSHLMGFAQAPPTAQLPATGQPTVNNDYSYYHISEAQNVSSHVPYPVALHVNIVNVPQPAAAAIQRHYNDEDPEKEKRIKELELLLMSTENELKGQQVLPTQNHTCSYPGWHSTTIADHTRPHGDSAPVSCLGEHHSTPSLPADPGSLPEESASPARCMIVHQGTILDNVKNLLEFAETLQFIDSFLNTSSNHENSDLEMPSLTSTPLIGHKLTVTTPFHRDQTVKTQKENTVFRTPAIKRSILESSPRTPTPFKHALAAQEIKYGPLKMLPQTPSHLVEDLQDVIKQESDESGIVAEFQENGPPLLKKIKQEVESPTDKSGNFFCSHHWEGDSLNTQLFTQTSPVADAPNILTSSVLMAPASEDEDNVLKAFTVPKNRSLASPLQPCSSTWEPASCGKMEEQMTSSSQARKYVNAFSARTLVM

In assay [6] the target is Nuclear respiratory factor 1 (Homo sapiens) (UniProt Q16656). The experiment in a line: ATG_NRF1_CIS: Attagene CIS-FACTORIAL HepG2 Assay for human Nuclear Respiratory Factor 1 (NRF1) Orphan Gene (AID 2282987). As to conditions: HepG2 NRF1 cis-element reporter, Attagene multiplex; actives raise or lower the signal. The essentials: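 Multiplexed cis-reporter assay, HepG2 cells, 24 h treatment. Total RNA → oligo(dT) RT → PCR with reporter-specific primers → 6-FAM primer extension → HpaI cut → CE. Bidirectional fit vs DMSO.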
Nuclear respiratory factor 1 (Homo sapiens), sequence (Q16656 whole entry, looked up): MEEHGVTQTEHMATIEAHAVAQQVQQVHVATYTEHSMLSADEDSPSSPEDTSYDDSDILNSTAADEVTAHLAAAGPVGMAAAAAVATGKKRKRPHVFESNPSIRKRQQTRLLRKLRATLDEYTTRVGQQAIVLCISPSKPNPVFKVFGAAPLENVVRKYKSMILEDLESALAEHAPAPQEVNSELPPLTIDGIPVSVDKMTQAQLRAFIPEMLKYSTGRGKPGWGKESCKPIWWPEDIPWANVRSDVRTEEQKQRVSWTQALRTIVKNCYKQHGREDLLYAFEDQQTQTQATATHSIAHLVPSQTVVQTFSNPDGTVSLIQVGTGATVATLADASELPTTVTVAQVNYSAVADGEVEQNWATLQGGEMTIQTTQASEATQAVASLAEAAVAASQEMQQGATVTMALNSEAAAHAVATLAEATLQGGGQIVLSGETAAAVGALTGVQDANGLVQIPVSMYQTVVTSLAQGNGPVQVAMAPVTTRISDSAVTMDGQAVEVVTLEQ

A short description of assay [7]: ATG_NFI_CIS: Attagene CIS-FACTORIAL HepG2 Assay for human Nuclear Factor I (NFI) (AID 2282989). To be noted: HepG2 cis-regulatory reporter, NFI response element transcription; actives raise or lower the signal. In short, it runs like this:
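Transfected HepG2 liver cells, exposed 24 h, supplied total RNA for oligo(dT) reverse transcription and reporter-specific PCR. Labelled, HpaI-cut fragments were sized by capillary electrophoresis; DMSO set the baseline for bidirectional fitting.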

The target of assay [8] is Myc proto-oncogene protein (Homo sapiens) (UniProt P01106). The experiment in a line: ATG_Myc_CIS: Attagene CIS-FACTORIAL HepG2 Assay for human Myelocytomatosis (Myc) Proto-Oncogene Transcription Factor (AID 2282990). As to conditions: HepG2, Attagene cis-reporter transcription factor activity; actives raise or lower the signal. The essentials:
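Multiplexed cis-reporter transcription in HepG2 cells after 24 h chemical treatment. Reporter mRNA measured by RT-PCR and capillary electrophoresis fluorescence; activity fitted bidirectionally against DMSO control.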

A short description of assay [9]: ATG_NF_kB_CIS: Attagene CIS-FACTORIAL HepG2 Assay for human Nuclear Factor Kappa B (NF-kB) (AID 2282991). To be noted: HepG2 Attagene cis-factorial NF-kB reporter mRNA; actives raise or lower the signal. The essentials:
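Transient MRTU transfection of human HepG2 liver cells → 24 h chemical exposure → total RNA, oligo(dT) RT → PCR, 6-FAM primer extension, HpaI digest 2 h 37 C → CE fragment analysis. Bidirectional fitting, DMSO negative control.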

Assay [10] can be described thus: ATG_Oct_MLP_CIS: Attagene CIS-FACTORIAL HepG2 Assay for human Octamer-Binding Transcription Factor (Oct) (AID 2282993). To be noted: HepG2 Attagene cis-factorial Oct reporter, mRNA; actives raise or lower the signal. The essentials:
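Using HepG2 cells bearing transfected cis-reporter constructs, mRNA induction was read after 24 h by fluorescent RT-PCR and capillary electrophoresis, with DMSO defining baseline for gain- or loss-of-signal fits.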

For assay [11], the target named is Cellular tumor antigen p53 (Homo sapiens) (UniProt P04637). Briefly: ATG_p53_CIS: Attagene CIS-FACTORIAL HepG2 Assay for human p53 Transcription Factor (AID 2282994). To be noted: HepG2 p53 cis-element reporter, Attagene mRNA; actives raise or lower the signal. The essentials:
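Using HepG2 hepatoma cells carrying cis-acting multiplexed reporters, mRNA induction is detected after a 24 h exposure. Gain- and loss-of-signal responses are fitted relative to DMSO-treated cells.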

Assay [12] has as its target Oxysterols receptor LXR-alpha (Homo sapiens) (UniProt Q13133). Briefly: ATG_LXRa_TRANS: Attagene TRANS-FACTORIAL HepG2 Assay for human Liver X Receptor alpha (LXRa) (AID 2282980; active = hit-call score of the fitted dose curve at least 0.9, where 1 is the maximum). To be noted: HepG2 Attagene TRANS reporter, LXRa transactivation. The essentials: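 Transient HepG2 transfectants, 24 h dosing, RT-PCR/CE mRNA reporter quantitation; gain-of-signal vs DMSO.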

Assay [13] in a line: ATG_NRF2_ARE_CIS: Attagene CIS-FACTORIAL HepG2 Assay for human Nuclear Factor Erythroid 2 Related Factor 2 (NFR2) response to Antioxidant Response Elements (ARE) (AID 2282992). As to conditions: HepG2 Attagene ARE/NRF2 reporter, transcription factor activity; actives raise or lower the signal. In short, it runs like this: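 Cis-factorial assay: transfected HepG2 reporter library, 24 h dosing, mRNA readout via RT-PCR/CE; DMSO-referenced bidirectional analysis.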

The target in assay [14] is Oxysterols receptor LXR-beta (Homo sapiens) (UniProt P55055). The experiment in a line: ATG_LXRb_TRANS: Attagene TRANS-FACTORIAL HepG2 Assay for human Liver X Receptor beta (LXRb) (AID 2282981; active = hit-call score of the fitted dose curve at least 0.9, where 1 is the maximum). To be noted: HepG2 Attagene TRANS GAL4-LXRb reporter, mRNA. In short, it runs like this:
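HepG2 cells transiently transfected with multiple reporter transcription units carrying chimeric NR-Gal4 proteins acting on GAL4-UAS reporters; compound exposure 24 h. Reporter mRNA quantified by RT-PCR, 6-FAM labelling, HpaI digestion and capillary electrophoresis; gain of signal versus DMSO.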

In assay [15] the target is Nuclear receptor subfamily 4 group A member 2 (Homo sapiens) (UniProt P43354). The experiment in a line: ATG_NURR1_TRANS: Attagene TRANS-FACTORIAL HepG2 Assay for human Nuclear Receptor Related Protein 1 (NURR1) (AID 2282985; active = hit-call score of the fitted dose curve at least 0.9, where 1 is the maximum). To be noted: HepG2 Attagene TRANS reporter, mRNA readout. In short, it runs like this:
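HepG2 cells transiently transfected with GAL4-UAS reporter units and chimeric NR-Gal4 constructs; chemical exposure 24 h. Reporter mRNA quantified by RT-PCR, fluorescent labelling and capillary electrophoresis; gain of signal fitted relative to DMSO baseline.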

Assay [16] concerns the target Hepatocyte nuclear factor 4-alpha (Homo sapiens) (UniProt P41235). The experiment in a line: ATG_HNF4a_TRANS: Attagene TRANS-FACTORIAL HepG2 Assay for human Hepatocyte Nuclear Factor 4 alpha (HNF4a) (AID 2282982; active = hit-call score of the fitted dose curve at least 0.9, where 1 is the maximum). As to conditions: HepG2 HNF4a transactivation reporter, mRNA readout. The essentials: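 HepG2 cells transiently transfected with multiplexed GAL4-UAS reporter units responsive to chimeric NR-GAL4 proteins; compound exposure 24 h. Reporter mRNA quantified by RT-PCR, 6-FAM labelling, HpaI digestion and capillary electrophoresis; gain of signal versus DMSO baseline.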

The nature of assay [17]: BSK_3C_TissueFactor: BioMAP Diversity Plus: 3C Assay for Tissue Factor Biomarker Activity (AID 2282997). To be noted: BioMAP 3C HUVEC, tissue factor biomarker readout; actives raise or lower the signal. In short, it runs like this: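 Values derive from bidirectional curve fitting against DMSO of Tissue Factor ELISA signals, taken 24 h after dosing primary human umbilical vein endothelial cells.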

The nature of assay [18]: BSK_3C_uPAR: BioMAP Diversity Plus: 3C Assay for Urokinase-type plasminogen activator receptor (uPAR) Biomarker Activity (AID 2282998). To be noted: BioMAP 3C HUVEC, uPAR biomarker ELISA; actives raise or lower the signal. In short, it runs like this:
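In this endothelial cell-based assay, human umbilical vein primary cells were treated with chemicals and harvested at 24 h. uPAR was quantified using ELISA, with gains or losses fitted relative to DMSO controls.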

Assay [19] is described as follows: BSK_3C_VCAM1: BioMAP Diversity Plus: 3C Assay for Vascular cell adhesion molecule 1 (VCAM1) Biomarker Activity (AID 2282999). As to conditions: BioMAP 3C HUVEC, VCAM1 ELISA, cytokine-stimulated; actives raise or lower the signal. The essentials:
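Human umbilical vein endothelial cells were dosed with compound for 24 h, after which cell-surface VCAM-1 was quantified by ELISA. Bidirectional curve fitting used DMSO as negative control and activity baseline.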
Background: In an ELISA, binding on a coated surface is turned into a signal by an enzyme label.

Assay [20] is described as follows: BSK_4H_Eotaxin3: BioMAP Diversity Plus: 4H Assay for Eotaxin 3 Biomarker Activity (AID 2283000).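 Note: CCL26 protein level quantified by ELISA in parallel with SRB cytotoxicity check.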 To be noted: primary human endothelial cells (HUVEC); actives raise or lower the signal. The essentials: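 Endothelial primary cells (human umbilical vein) exposed to compound for 24 h. ELISA detection of Eotaxin-3.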

Bile acid receptor (Homo sapiens), sequence (Q96RI1 whole entry, looked up, the tested form may be a part): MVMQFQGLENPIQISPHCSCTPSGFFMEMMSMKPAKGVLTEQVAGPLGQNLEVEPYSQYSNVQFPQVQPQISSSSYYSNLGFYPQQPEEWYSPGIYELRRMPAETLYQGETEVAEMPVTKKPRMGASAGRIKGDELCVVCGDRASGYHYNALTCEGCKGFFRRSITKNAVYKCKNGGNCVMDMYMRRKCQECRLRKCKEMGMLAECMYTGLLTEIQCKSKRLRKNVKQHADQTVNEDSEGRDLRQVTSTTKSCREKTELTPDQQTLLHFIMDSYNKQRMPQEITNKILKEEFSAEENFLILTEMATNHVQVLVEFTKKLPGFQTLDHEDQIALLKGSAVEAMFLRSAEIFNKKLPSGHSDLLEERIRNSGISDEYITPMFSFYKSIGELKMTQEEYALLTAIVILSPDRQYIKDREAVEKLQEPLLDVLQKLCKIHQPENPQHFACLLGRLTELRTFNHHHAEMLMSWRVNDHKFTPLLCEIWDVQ
Glucocorticoid receptor (Homo sapiens), sequence (P04150 whole entry, looked up, the tested form may be a part): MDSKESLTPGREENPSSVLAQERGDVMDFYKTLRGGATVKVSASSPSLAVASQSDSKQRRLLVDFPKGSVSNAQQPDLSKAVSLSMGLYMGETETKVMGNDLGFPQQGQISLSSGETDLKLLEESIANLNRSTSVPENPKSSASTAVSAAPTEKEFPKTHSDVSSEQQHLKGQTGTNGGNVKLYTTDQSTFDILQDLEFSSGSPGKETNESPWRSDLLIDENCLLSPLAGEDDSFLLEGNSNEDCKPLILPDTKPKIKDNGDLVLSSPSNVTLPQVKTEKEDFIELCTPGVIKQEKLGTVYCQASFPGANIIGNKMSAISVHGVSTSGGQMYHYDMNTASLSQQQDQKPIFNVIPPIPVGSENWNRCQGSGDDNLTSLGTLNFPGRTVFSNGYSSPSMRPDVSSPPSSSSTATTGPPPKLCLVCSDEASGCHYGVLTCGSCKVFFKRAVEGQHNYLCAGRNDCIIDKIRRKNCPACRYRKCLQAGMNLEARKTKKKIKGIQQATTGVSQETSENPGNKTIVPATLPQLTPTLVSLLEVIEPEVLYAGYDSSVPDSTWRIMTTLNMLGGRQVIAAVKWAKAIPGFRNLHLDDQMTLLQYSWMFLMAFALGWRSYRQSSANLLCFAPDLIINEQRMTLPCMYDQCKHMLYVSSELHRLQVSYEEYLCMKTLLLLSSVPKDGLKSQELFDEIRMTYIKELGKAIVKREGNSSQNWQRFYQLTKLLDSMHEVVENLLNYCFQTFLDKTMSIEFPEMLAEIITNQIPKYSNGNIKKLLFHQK
Oxysterols receptor LXR-alpha (Homo sapiens), sequence (Q13133 whole entry, looked up): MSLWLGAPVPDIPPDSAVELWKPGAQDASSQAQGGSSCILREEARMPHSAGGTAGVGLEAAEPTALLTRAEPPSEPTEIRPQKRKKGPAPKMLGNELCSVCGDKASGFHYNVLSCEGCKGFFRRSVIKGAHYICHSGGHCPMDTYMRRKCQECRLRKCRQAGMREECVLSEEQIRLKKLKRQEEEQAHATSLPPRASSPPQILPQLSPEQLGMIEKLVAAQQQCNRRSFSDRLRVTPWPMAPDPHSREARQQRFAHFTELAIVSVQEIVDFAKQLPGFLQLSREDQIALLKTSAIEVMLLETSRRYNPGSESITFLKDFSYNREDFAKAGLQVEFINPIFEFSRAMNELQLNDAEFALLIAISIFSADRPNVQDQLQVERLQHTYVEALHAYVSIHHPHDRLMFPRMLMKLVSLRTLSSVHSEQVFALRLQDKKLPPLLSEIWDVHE
Cellular tumor antigen p53 (Homo sapiens), sequence (P04637 whole entry, looked up): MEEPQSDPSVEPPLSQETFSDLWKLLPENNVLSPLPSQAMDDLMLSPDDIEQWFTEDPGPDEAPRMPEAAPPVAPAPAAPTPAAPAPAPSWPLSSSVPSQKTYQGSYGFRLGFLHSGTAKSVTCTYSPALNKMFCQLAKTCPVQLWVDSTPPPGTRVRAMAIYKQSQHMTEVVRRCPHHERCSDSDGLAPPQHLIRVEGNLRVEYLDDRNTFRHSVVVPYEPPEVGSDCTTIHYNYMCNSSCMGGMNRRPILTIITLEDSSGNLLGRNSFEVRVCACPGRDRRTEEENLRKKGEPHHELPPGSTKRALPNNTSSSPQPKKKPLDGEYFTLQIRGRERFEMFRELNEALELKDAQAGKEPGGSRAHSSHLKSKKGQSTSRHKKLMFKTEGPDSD
Myc proto-oncogene protein (Homo sapiens), sequence (P01106 whole entry, looked up): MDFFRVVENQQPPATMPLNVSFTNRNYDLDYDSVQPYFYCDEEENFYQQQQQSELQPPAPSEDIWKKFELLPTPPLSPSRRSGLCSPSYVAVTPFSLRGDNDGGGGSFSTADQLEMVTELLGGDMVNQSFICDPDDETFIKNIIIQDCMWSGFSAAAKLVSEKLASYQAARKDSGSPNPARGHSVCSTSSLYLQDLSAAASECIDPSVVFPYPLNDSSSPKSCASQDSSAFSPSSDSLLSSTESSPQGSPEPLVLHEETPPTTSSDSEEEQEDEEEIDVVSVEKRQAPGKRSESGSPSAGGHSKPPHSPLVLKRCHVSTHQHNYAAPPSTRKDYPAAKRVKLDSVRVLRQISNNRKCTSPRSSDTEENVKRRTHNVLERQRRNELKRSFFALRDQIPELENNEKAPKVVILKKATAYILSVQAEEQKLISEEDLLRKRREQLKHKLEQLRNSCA
Oxysterols receptor LXR-beta (Homo sapiens), sequence (P55055 whole entry, looked up, the tested form may be a part): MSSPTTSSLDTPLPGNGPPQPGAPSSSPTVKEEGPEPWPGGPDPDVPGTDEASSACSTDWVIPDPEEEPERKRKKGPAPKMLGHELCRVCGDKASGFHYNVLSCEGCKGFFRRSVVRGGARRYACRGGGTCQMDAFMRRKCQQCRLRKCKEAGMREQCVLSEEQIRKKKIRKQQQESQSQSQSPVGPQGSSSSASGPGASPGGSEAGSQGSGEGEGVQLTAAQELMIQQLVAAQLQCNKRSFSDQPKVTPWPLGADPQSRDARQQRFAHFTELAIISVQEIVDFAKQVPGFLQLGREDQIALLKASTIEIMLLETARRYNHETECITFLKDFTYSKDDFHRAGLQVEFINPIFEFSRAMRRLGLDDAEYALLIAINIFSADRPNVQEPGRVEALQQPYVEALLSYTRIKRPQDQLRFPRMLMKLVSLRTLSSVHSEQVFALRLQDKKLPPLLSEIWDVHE
Hepatocyte nuclear factor 4-alpha (Homo sapiens), sequence (P41235 whole entry, looked up, the tested form may be a part): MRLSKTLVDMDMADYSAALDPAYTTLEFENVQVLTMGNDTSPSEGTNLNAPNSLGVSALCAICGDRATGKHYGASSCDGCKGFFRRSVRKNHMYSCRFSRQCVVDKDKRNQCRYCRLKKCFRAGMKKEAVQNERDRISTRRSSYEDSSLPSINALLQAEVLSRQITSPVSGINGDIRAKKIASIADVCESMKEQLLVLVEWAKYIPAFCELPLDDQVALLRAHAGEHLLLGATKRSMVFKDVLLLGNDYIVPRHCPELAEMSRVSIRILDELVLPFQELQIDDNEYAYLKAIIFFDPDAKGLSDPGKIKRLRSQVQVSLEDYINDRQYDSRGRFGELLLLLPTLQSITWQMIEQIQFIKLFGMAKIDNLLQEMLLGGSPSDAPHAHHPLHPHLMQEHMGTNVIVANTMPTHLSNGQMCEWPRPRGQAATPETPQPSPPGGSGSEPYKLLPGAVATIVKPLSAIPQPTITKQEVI

With `Cc1cccc(C)c1C`, the call in assay [1], in [2], in [3], in assay [4], in [5] and in assay [6] was inactive. The molecule was called inactive in [7], in assay [8], in assay [9], in [10] and in assay [11].
With `CC(C#N)(CCC(=O)O)N=NC(C)(C#N)CCC(=O)O` (stereo unspecified), the result in assay [1], in assay [2], in [12], in assay [3], in [4] and in [5] was inactive. Besides, the outcome in assay [6], in assay [7], in assay [8], in [13], in [10] and in assay [11] was inactive.
With `CCCc1c(OCCCOc2ccc(OCC(=O)O)cc2)ccc(C(C)=O)c1O`, the molecule was called inactive in [1], in assay [2], in assay [14], in assay [3], in [4] and in [7]. The molecule was called inactive in assay [8], in [9], in [13] and in assay [10]. The AC50 in [15] and in [6] was 100 µM (active) in each case.
Consider `CC(C)(N)CO`, for which the result in assay [1], in assay [2], in [12], in [14], in [3] and in [5] was inactive. Also, the molecule was called inactive in assay [7], in assay [8], in assay [9], in assay [13], in [10] and in assay [11].
For the molecule `COc1c(Cl)c(Cl)c(Cl)c(Cl)c1Cl`, the call in [1], in assay [2], in [16], in assay [3], in assay [6] and in [7] was inactive. For the same molecule, the outcome in assay [8], in [9], in assay [13] and in assay [10] was inactive.
Consider `CC(=O)O[C@]1(C(C)=O)CC[C@H]2[C@@H]3C[C@H](C)C4=CC(=O)CC[C@]4(C)[C@H]3CC[C@@]21C`, for which the AC50 in [1] is 0.354 µM (active); in [9], 20 µM (active); in assay [13], 65.1 µM (active); in assay [11] it was 34.9 µM (active). The outcome in [2], in [12], in [3], in assay [7], in [8] and in assay [10] was inactive. Besides, the result in assay [17], in assay [18], in assay [19] and in assay [20] was inactive.

As usually defined, the AC50 is the concentration at which the activity in the assay is half-maximal.

For the origin of these results see PubChem BioAssay (EPA / NIEHS).
